Source: PubChem BioAssay
Results filed as inconclusive are left out. Activity calls are given as the source filed them.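 The calls were made as follows, unless noted: active = growth inhibition above 25% in both replicates, a cutoff set 3 SD above the mean; inconclusive = above 25% in only one replicate; inactive = the rest.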

Columns and labels:
[1] = reducers of endogenous Her2 protein level, primary screen, SKBR3 breast tumor cells, AlphaScreen, ATP viability (AID 461;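 active = Her2 level under about 52% in both replicate screens, with viability over 70% of control, limit read from the data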;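 as to Her2 level: lower value means less Her2 protein in the cells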;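 as to viability: percent of carrier control wells set as 100% viability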); conditions: 18-24 h, measured here: SKBR3 viability, ATP luminescence, at 10 µM
[2] = target: Receptor tyrosine-protein kinase erbB-2 (Homo sapiens) (UniProt P04626); assay: as above; conditions: 18-24 h, at 10 µM, stronger effect = lower value
Chain of Receptor tyrosine-protein kinase erbB-2 (Homo sapiens) (P04626 whole entry, looked up): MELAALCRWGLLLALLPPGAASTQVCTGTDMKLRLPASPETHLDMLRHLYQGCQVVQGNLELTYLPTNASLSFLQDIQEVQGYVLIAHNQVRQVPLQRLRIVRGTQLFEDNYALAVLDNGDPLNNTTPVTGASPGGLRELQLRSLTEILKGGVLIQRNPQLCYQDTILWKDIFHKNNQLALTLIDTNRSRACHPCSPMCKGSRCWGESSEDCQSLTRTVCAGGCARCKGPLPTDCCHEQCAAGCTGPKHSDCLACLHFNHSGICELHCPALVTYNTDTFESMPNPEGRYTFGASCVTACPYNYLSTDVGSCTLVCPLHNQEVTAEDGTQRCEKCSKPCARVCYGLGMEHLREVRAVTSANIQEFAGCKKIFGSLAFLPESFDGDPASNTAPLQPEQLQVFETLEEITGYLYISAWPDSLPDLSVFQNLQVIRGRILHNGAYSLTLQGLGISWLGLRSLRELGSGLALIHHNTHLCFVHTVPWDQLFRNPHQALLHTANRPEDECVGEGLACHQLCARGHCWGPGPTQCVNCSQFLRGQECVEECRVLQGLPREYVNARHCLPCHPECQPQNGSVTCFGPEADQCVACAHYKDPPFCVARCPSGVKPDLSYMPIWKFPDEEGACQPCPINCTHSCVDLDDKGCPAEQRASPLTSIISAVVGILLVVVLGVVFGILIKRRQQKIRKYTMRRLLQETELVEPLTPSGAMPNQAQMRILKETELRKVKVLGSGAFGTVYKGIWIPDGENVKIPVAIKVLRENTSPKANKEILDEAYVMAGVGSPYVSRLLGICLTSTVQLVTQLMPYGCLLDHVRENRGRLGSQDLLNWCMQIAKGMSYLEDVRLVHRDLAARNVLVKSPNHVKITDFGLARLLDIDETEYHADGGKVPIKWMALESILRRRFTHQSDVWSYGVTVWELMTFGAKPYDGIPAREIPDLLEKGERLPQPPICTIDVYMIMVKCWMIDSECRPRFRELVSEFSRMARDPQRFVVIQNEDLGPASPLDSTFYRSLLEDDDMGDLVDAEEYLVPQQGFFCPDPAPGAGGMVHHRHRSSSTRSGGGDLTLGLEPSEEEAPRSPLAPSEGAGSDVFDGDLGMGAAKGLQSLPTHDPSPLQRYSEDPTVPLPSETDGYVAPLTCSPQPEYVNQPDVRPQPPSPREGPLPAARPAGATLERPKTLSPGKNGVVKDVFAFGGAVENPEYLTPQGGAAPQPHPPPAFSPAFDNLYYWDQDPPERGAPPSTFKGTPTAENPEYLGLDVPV

[3] = SK-BR-3 cell growth inhibitors, pilot screen, 24 h, human (AID 572;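 active = viability at or below 10% of carrier control in both of two separate runs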;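 also: compound exposure lasted between 18 and 24 h rather than exactly 24 h; 100% = carrier-treated control wells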); conditions: SK-BR-3 viability, CellTiter-Glo luminescence, at 10 µM, stronger effect = lower value
[4] = HUVEC growth inhibition – cell-based, human, primary screen (AID 575;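 active = viability at or below 30% in both replicate assays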;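 also: 100% = median of untreated cell wells with 0.1% DMSO on each plate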); conditions: HUVEC proliferation, CellTiter-Glo luminescence, 72 h; at 10 µM; stronger effect = lower value
[5] = growth inhibitors of H69AR lung tumor, primary screen, human, duplicate replicates (AID 580;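 active = viability at or under a set limit in both replicates, limit being median viability minus 3 SD, cut at about 48% in these data, passing the limit was not always enough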;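 also: 100% = mean luminescence of untreated wells and 0% = no signal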); conditions: H69AR lung tumor cells viability, ATP luminescence, 72 h; at 10 µM; stronger effect = lower value
[6] = reversal of MRP1-mediated doxorubicin resistance, pilot screen, H69AR cells, doxorubicin co-treatment (AID 601;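 active = viability loss from added drug above about 55%, and viability with drug at most 40%, in both replicates, limit read from the data, passing the limit was not always enough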); conditions: CellTiter-Glo, 72 h, at 10 µM; for differential viability (reversal): stronger effect = higher value
[7] = 384-well plate pilot, post-Golgi transport modulator project, inhibition of yeast transport mutant growth (AID 636; in the data active = inhibition above about 31%); conditions: absorbance 615 nm, about 18 h, stronger effect = higher value
[8] = growth suppression of yeast trafficking mutant, preliminary HTS, modulators of trafficking downstream of Golgi apparatus project, 1536-format plate, OD 615 nm (AID 637; in the data active = inhibition above about 30%); conditions: yeast transport mutant growth, absorbance 615 nm, 18 h; stronger effect = higher value
[9] = OD615 S. cerevisiae growth inhibition, permissive medium, pilot counter-assay, permissive growth control for S. cerevisiae lifespan shortening project (AID 705); conditions: OD615, 24 h, at 10 µM, stronger effect = higher value
[10] = Restrictive medium S. cerevisiae growth inhibition, OD615, pilot screen of yeast lifespan reduction project, restrictive growth control (AID 706;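 active = growth inhibition above a set limit, 3 SD over mean compound inhibition, in both replicates, cut at about 43% in these data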;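 also: modified DeaD lifespan yeast strain shifted to restrictive glucose medium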); conditions: OD615, 48 h, at 10 µM, stronger effect = higher value
[11] = viability gain of MRP-1-high H69AR cells under doxorubicin, pilot screen, MRP-1 activator project, CellTiter-Glo, duplicate (AID 807;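 active = viability increase at or above a cutoff of the median across tested compounds plus 3 SD, cut at about 8.5% in these data, passing the limit was not always enough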;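 also: compound pretreatment 18-22 h then 72 h combined with doxorubicin; 0% = doxorubicin alone and 100% = vehicle without doxorubicin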); conditions: H69AR viability with doxorubicin, CellTiter-Glo luminescence; at 10 µM; stronger effect = higher value
[12] = growth suppression of beta-catenin knockout HCT116, pilot screen, human colon tumor cells (AID 823;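 active = cell viability at or below a set limit in both duplicate runs, the limit being the all-compound median minus 4 SD, cut at about 23% in these data, passing the limit was not always enough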;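 also: 0% = wells killed by 20 µM Hyamine and 100% = untreated DMSO cell wells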); conditions: CellTiter-Glo, 60 h, at 10 µM, stronger effect = lower value
[13] = growth suppression of PTEN-deleted HCT116, pilot screen, cell-based, HCT116 clonal line, CellTiter-Glo (AID 824;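 active = viability at or below 27.92% in each of two runs, the all-compound median minus 4 SD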;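 also: 0% = 20 µM Hyamine control and 100% = vehicle cell control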); conditions: 60 h, at 10 µM, stronger effect = lower value
[14] = inhibitors of the yeast RAM network, pilot screen, dse1pr::URA3 reporter, 5-FOA selection (AID 869;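 active = inhibition over a set limit, the all-compound mean plus 3 SD, in both replicate runs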;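 also: 0% = DMSO wells with no growth and 100% = 10 µM 1-NA-PP1 with full growth; RAM network block rescues cells from 5-FOA so hits raise OD615 growth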); conditions: S. cerevisiae dse1pr::URA3 5-FOA growth, OD615, 2 d; at 10 µM; stronger effect = higher value; strain carries analog-sensitive mutant Cbk1 kinase
[15] = RAM signaling pathway blockade in yeast – S. cerevisiae, Pdr1DBD-CYC8 efflux-inhibited sensitized strain, primary screen (AID 1298;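 active = RAM network inhibition above 8.4% in each of two replicates, 3 SD over the compound average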;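 also: 0% = DMSO untreated cells without growth and 100% = 10 µM 1-NA-PP1 full growth; higher means more yeast growth rescued from 5-FOA killing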); conditions: S. cerevisiae cbk1-as DSE1-URA3 strain, 5-FOA growth OD615, 2 d; at 50 µM; stronger effect = higher value
[16] = H69AR cells + 2 uM doxorubicin, measured here: viability with 2 uM doxorubicin, stronger effect = lower value
[17] = H69AR cells, compound alone cytotoxicity

CCn1c(-c2cc(Br)ccc2O)n[nH]c1=S
inactive: Her2 level [2] 88.5% | viability [3] 99% | viability [4] 107% | viability [5] 98% | differential viability (reversal) ([6]; H69AR cells + 2 uM doxorubicin) 0.39% | inhibition [7] -4.59% | inhibition [8] 3.02% | growth inhibition [9] -10% | growth inhibition [10] -14.2% | viability increase [11] -1.24% | viability [12] 98.9% | viability [13] 96.8% | inhibition [14] 1.45% | RAM network inhibition [15] 0.78%
97.6%: viability [6, 16]
98%: viability [6, 17]
99%: viability [1]

COc1cccc(C2=NOC(C(=O)N3CCc4ccccc4C3)C2)c1 (stereo not given)
77.9%: viability [6, 16]
92%: viability [6, 17]
inactive: Her2 level [2] 92.5% | viability [3] 87% | viability [4] 92.2% | viability [5] 92% | differential viability (reversal) ([6]; H69AR cells + 2 uM doxorubicin) 14.1% | inhibition [7] -1.41% | inhibition [8] -1.83% | growth inhibition [9] -9.41% | growth inhibition [10] 4.4% | viability increase [11] -2.18% | viability [12] 104% | viability [13] 95.5% | inhibition [14] -0.045% | RAM network inhibition [15] -2.13%
87%: viability [1]

Cc1ccc2oc(=O)c3cnn(CC(=O)N4CCCc5ccccc54)c3c2c1
74.8%: viability [6, 17]
60.9%: viability [6, 16]
inactive: Her2 level [2] 98.5% | viability [3] 100% | viability [4] 89.8% | viability [5] 74.8% | differential viability (reversal) ([6]; H69AR cells + 2 uM doxorubicin) 13.9% | inhibition [7] -2.67% | inhibition [8] -0.82% | growth inhibition [9] -12.4% | growth inhibition [10] -5.59% | viability increase [11] -3.17% | viability [12] 91.3% | viability [13] 82.3% | inhibition [14] 3.85% | RAM network inhibition [15] 6.86%
100%: viability [1]

COc1ccc(NS(=O)(=O)c2coc(C(N)=O)c2)cc1Cl
101%: viability [1]
107%: viability [6, 16]
99.1%: viability [6, 17]
inactive: Her2 level [2] 110% | viability [3] 101% | viability [4] 119% | viability [5] 99.1% | differential viability (reversal) ([6]; H69AR cells + 2 uM doxorubicin) -8.07% | inhibition [7] 0% | inhibition [8] 11% | growth inhibition [9] -21.1% | growth inhibition [10] -10.9% | viability increase [11] -0.71% | viability [12] 108% | viability [13] 102% | inhibition [14] 1.92% | RAM network inhibition [15] 1.58%

COCCNC(=O)CN1C(=O)CSc2ncccc21
95.1%: viability [6, 16]
83.5%: viability [1]
inactive: Her2 level [2] 88% | viability [3] 83.5% | viability [4] 97.8% | viability [5] 86.4% | differential viability (reversal) ([6]; H69AR cells + 2 uM doxorubicin) -8.7% | inhibition [7] -4.67% | inhibition [8] -0.33% | growth inhibition [9] 2.19% | growth inhibition [10] -5.72% | viability increase [11] -0.21% | viability [12] 102% | viability [13] 92% | inhibition [14] 1.92% | RAM network inhibition [15] 0.97%
86.4%: viability [6, 17]

CCCN(CCC)CCNC(=O)c1cc2c(=O)n(C)c3ccccc3c2n1C
77.1%: viability [6, 17]
inactive: Her2 level [2] 98.5% | viability [3] 89% | viability [4] 57.5% | viability [5] 77.1% | differential viability (reversal) ([6]; H69AR cells + 2 uM doxorubicin) 13% | inhibition [7] -2.53% | inhibition [8] 1.67% | growth inhibition [9] 6.58% | growth inhibition [10] 1.31% | viability increase [11] -6.19% | viability [12] 69.6% | viability [13] 73.4% | inhibition [14] 1.12% | RAM network inhibition [15] 0.57%
64%: viability [6, 16]
89%: viability [1]

CCC(=O)Nc1cccc(Br)c1
95.4%: viability [6, 17]
97.7%: viability [6, 16]
inactive: Her2 level [2] 116% | viability [3] 114% | viability [4] 113% | viability [5] 95.4% | differential viability (reversal) ([6]; H69AR cells + 2 uM doxorubicin) -2.25% | inhibition [7] -4.4% | inhibition [8] -8.06% | growth inhibition [9] -9.21% | growth inhibition [10] 2.72% | viability increase [11] -0.82% | viability [12] 96.4% | viability [13] 85.5% | inhibition [14] -0.04% | RAM network inhibition [15] -0.05%
114%: viability [1]

CCCCCOc1ccc(C2NC(=O)NC2=O)cc1 (stereo not given)
97%: viability [1]
88.1%: viability [6, 16]
inactive: Her2 level [2] 109% | viability [3] 97% | viability [4] 102% | viability [5] 106% | differential viability (reversal) ([6]; H69AR cells + 2 uM doxorubicin) 18.2% | inhibition [7] -4.93% | inhibition [8] -3.5% | growth inhibition [9] -7.17% | growth inhibition [10] -19.9% | viability increase [11] -1.63% | viability [12] 101% | viability [13] 94.5% | inhibition [14] 0.245% | RAM network inhibition [15] 1.57%
106%: viability [6, 17]

CN(CCCNC(=O)c1cn(C)c2ccc(S(=O)(=O)N(C)C)cc2c1=O)c1ccccc1
inactive: Her2 level [2] 90% | viability [3] 85.5% | viability [4] 98.3% | viability [5] 87.7% | differential viability (reversal) ([6]; H69AR cells + 2 uM doxorubicin) 17.1% | inhibition [7] 0.38% | inhibition [8] -1% | growth inhibition [9] 1.83% | growth inhibition [10] -0.125% | viability increase [11] -3.8% | viability [12] 94.8% | viability [13] 85% | inhibition [14] 0.395% | RAM network inhibition [15] 7.85%
70.6%: viability [6, 16]
85.5%: viability [1]
87.7%: viability [6, 17]

COC(=O)C1=C(C)NC2=C(C(=O)CCC2)C1c1coc2ccccc2c1=O (stereo not given)
90.9%: viability [6, 16]
93%: viability [6, 17]
inactive: Her2 level [2] 81% | viability [3] 91% | viability [4] 97.7% | viability [5] 93% | differential viability (reversal) ([6]; H69AR cells + 2 uM doxorubicin) 2.12% | inhibition [7] -3.97% | inhibition [8] -1.5% | growth inhibition [9] -7.39% | growth inhibition [10] 6.02% | viability increase [11] -4.25% | viability [12] 89.4% | viability [13] 90.1% | inhibition [14] 2.04% | RAM network inhibition [15] 1.39%
91%: viability [1]
